Test results taken from PubChem BioAssay (NCI).
The panel holds about 83,000 compounds, 20% with a hit somewhere; the sample as a whole holds those more often.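 Treatment: one concentration, 48 hours, 96-well format. Scoring: percent growth, with anything below 10 considered active.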 Unmarked numbers belong to inactive results. Activity calls are given as the source filed them.

test system: HS 578T breast; experiment: NCI-60 one-dose screen, 48 h (100 = growth as untreated, 0 = no growth, -100 = all killed); conditions: 10 µM unless noted
Experimental: Growth inhibition of the HS 578T human tumor cell line is measured as a screen for anti-cancer activity. Cells are grown in 96 well plates and exposed to the test compound for 48 hours. Compounds are tested at a single concentration, which is 10^-5 M for most compounds. The reported endpoint is percent growth (GI% or GIPRCNT), where numbers from 0 - 100% represent growth inhibition, and numbers from -100% - 0 represent cell death. For example, a value of 40 represents 60% growth inhibition. A value of 0 means no net growth occurred over the course of the experiment. A value of -40 indicates 40% of cells at the beginning of the experiment died by the end of the experiment. A value of -100 means all cells are dead at the end of the experiment.
NCI-60 Human Tumor Cell Lines Screen was performed using the standard one-dose NCI protocol, which is described in more detail at https://dtp.cancer.gov/discovery_development/nci-60/default.htm.
Compounds with GIPRCNT values below 10 were considered active. Activity score was based on GIPRCNT using the following formula: […]
Score is 0 for GIPRCNT values of 100 or above, 50 for GIPRCNT values of 0, and 100 for GIPRCNT values of -100.

Compound | growth
CCn1c(SCC(=O)Nc2cccc(C(=O)/C=C/c3ccc(C)cc3)c2)nc2ccccc2c1=O | 101%
O=C(CCn1cc[n+](CC(=O)c2ccc(-c3ccccc3)cc2)c1)Nc1cccc2cccnc12 | 71.3%
CC(C)(C)c1ccc(-c2nnc(-c3nc4ccccc4nc3Cl)o2)cc1 | -8.86% (active)
Clc1ccc(N/N=c2/oc3ccccc3cc2-c2cc3ccccc3[nH]2)cc1 | 103%
CCc1cccc2c3c(sc12)C(c1ccc(OC)cc1)C(C#N)=C(/N=C/c1ccc(Cl)cc1)O3 (stereo not given) | -7.21% (active)
CCOC(=O)c1c(NC(=O)c2ccccc2C(F)(F)F)sc2c1CCC(=O)C2 | 36.3%
Cn1ccnc1C(=O)/C=C/c1ccc(CNC(=O)c2ccc(Cl)cc2)cc1 | 28.1%
COc1ccc(/C=N/NC2=NC3C(S2)N(C)C(=O)N3C)cc1 (stereo not given) | 0.337% (active)
C=C=COc1cccc(/C(N)=N/C(N)=N/c2nc3ccccc3s2)c1 | 59.9%
O=C(c1ccc(Cl)cc1)C1[C@H](c2ccc(Cl)cc2)[C@@H](c2ccccc2)NC12C(=O)Nc1ccccc12 (stereo not given in full) | 67.1%
C#C[C@]1(O)CC[C@H]2[C@@H]3CC=C4c5sc(-c6ccc(C)cc6)nc5CC[C@]4(C)[C@H]3CC[C@@]21C | -26.9% (active)
COC(=O)C1(C)CCC[C@]2(C)[C@H]3C[C@H]4C(C(C)C)=C[C@]3(CC[C@@H]12)[C@H]1[C@@H]4[C@@H](OC(=O)c2ccco2)CC[C@@H]1OC(=O)c1ccco1 (stereo not given in full) | 110%
O=[N+]([O-])c1cc(/C=N/Nc2nc(N/N=C/c3ccc(Cl)c([N+](=O)[O-])c3)nc(N3CCCCC3)n2)ccc1Cl | 53.8%
CC[C@]12C=CCN3CC[C@@]4(c5cc(NC(=O)COc6cc(O)c7c(=O)cc(-c8ccccc8)oc7c6)c(OC)cc5N(C)[C@H]4[C@@](O)(C(=O)OC)[C@@H]1OC(C)=O)[C@@H]32 | 2.1% (active)
COc1c(N2CC3CCCNC3C2)c(F)cc2c(=O)c(C(=O)N/N=C/c3ccc(Br)cc3)cn(C3CC3)c12 (stereo not given) | 88.4%
CCOC(=O)c1c(Nc2ccccc2)nn2c(-c3cccs3)ccnc12 | 90.2%
COc1cc(/C=C2\C(=O)Nc3ccccc32)ccc1OCc1ccc(F)cc1 | 115%
Cc1cc(-c2ccc(Cl)cc2)n(Cc2nnc(SCC(=O)Nc3ccc(S(N)(=O)=O)cc3)n2-c2ccc([N+](=O)[O-])cc2)n1 | 96.7%
C=C(C)[C@@H]1CC[C@]2(C(=O)NCCCCCN(CCC#N)CCC#N)CC[C@]3(C)[C@H](CC[C@@H]4[C@@]5(C)CCC(=O)C(C)(C)[C@@H]5CC[C@]43C)[C@@H]12 | 103%
COc1ccc(CCOc2cc3c(cc2OC)CCN(C(=O)NCc2cocn2)C3c2ccc(C)cc2C)cc1 (stereo not given) | -4.03% (active)

Compound | growth
O=C(CSc1nc2ccccc2c(=O)n1-c1ccccc1)Nc1cccc(C(=O)/C=C/c2ccccc2Cl)c1 | 106%
c1cc(-c2nc3ccc4[nH]ncc4c3c3c2CCCC3)[nH]n1 | 41.3%
CCOc1ccc(C(=O)Nc2ncc(Cc3ccc(F)cc3)s2)cc1 | 1.23% (active)
Cn1cc(-c2cc(N)n3nc(-c4cn(C)c5ccccc45)cc3n2)c2ccccc21 | 124%
C=C1CC[C@@H]2[C@]3(C)COC(c4ccccc4)O[C@@H]3CC[C@@]2(C)[C@@H]1C/C=C1/C(=O)OC[C@H]1O (stereo not given in full) | 101%
CN1CCN(Cc2ccc(NC(=O)c3cncc(C#Cc4cnc5ccc(OCC6(C)COC6)nn45)c3)cc2C(F)(F)F)CC1 | -50.2% (active)
CCCn1cnc2c(c1=N)C(c1ccc(OC)cc1)c1sc3c(C)cccc3c1O2 (stereo not given) | 10.5%
CNC(=O)c1c(NC(=O)c2cccc(C(F)(F)F)c2F)sc2c1CCC(=O)C2 | 8.98% (active)
C[C@H](CCC(=O)NCc1ccc(C(=O)Nc2ccccc2N)cc1)[C@H]1CC[C@H]2[C@@H]3[C@@H](O)C[C@@H]4C[C@H](O)CC[C@]4(C)[C@H]3CC[C@]12C | 69.6%
O=C(NCCn1ccnc1)c1ccc(-c2nc3ccc4[nH]ncc4c3c3c2CCCC3)cc1 | 2.42% (active)
CCn1c(SCC(=O)Nc2cccc(C(=O)/C=C/c3ccc(Br)cc3)c2)nc2ccccc2c1=O | 98.3%
O=C1CCCC2=C1C(c1c[nH]c3ccc(Br)cc13)Cc1cc(Br)ccc1N2 (stereo not given) | 20.2%
Cc1ccc(-c2nnc(SCc3ccc(O)c4ncccc34)o2)cc1 | 15.5%
O=C(c1ccc(O)cc1)[C@@H]1CN[C@@]2(C(=O)Nc3ccccc32)[C@H]1c1ccc(F)cc1 | 110%
COc1ccc([C@@H]2c3[nH]c4ccccc4c3C[C@H]3C(=O)N(C4CCN(CC5CCCCC5)CC4)CC(=O)N23)c(OC)c1 | 68.9%
N#C/C(=C\c1ccc(-c2ccc(Cl)cc2Cl)o1)c1ccc(F)cc1 | 89.9%
CCCC(=O)NC(c1cccnc1)c1cc(C(C)(C)C)c2cccnc2c1O (stereo not given) | 46.6%
CN1CCN(c2ccc(/C=N/Nc3nc4ccccc4c(=O)n3-c3ccccc3)cc2)CC1 | 92.5%
CNC(=O)c1cc(-c2ccc(NC(=S)Nc3cc(C(F)(F)F)cc(C(F)(F)F)c3)cc2)nc2cccnc12 | 93.9%
CCC(CC)N1C(=O)/C(=c2\sc3n(c2=O)NC2C(N=3)N(CC)C(=O)N2CC)c2ccccc21 (stereo not given) | 73.1%
